# Active and inactive are the calls of the source. Unless noted, the rule behind the calls is not given here.
# Columns and labels:
# [1] = system: Wnt5a (protein binding on small-molecule microarray); experiment: Wnt5a binders on small-molecule microarray, primary screen, biophysical, 635/667 nm fluorescence (AID 1142); settings: 635 nm fluorescence, higher = more signal;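 note: fluorescence read at 667 nm with signal to noise per printed feature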
# [2] = cell viability in Huh7 cells, primary screen, cytotoxicity control for HCV replication inhibitor project, CellTiter-Glo luminescence, basal, 48 h (AID 1143); settings: Huh7 HCV replicon, higher = more signal, called active from +8 up or from −8 down;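 note: Huh7 hepatoma cells carrying a hepatitis C replication reporter with no stimulus; test concentration not given here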
# [3] = P. aeruginosa biofilm formation inhibitors, primary screen, PAO1 strain, BacTiter-Glo luminescence, LB-PBS (AID 1144); settings: 12 h, higher = more signal
# [4] = CREB reporter modulators without forskolin, primary screen, cell-based, PC12, CRE-LacZ reporter, unstimulated (AID 1145); settings: no forskolin, luminescence, 4.5 h, higher = more signal, called active from +8 up or from −8 down
# [5] = CREB reporter modulators under forskolin, primary screen, cell-based, PC12, CRE-LacZ reporter, forskolin-stimulated (AID 1146); settings: luminescence, 4.5 h, higher = more signal, called active from +8 up or from −8 down;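 note: PC12 cells with 6xCRE LacZ reporter stimulated by forskolin 10 µM; beta-galactosidase reporter signal reflecting CREB driven transcription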
# [6] = biological target: Streptavidin (Streptomyces avidinii) (UniProt P22629); experiment: streptavidin binders on small-molecule microarray, primary screen, artefact control for SMM compound annotation, biophysical, 635/667 nm fluorescence (AID 1147); settings: streptavidin binding, higher = more signal;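 note: signal reflects streptavidin binding to arrayed compounds as a control protein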
# Streptavidin (Streptomyces avidinii), sequence (P22629 whole entry, looked up): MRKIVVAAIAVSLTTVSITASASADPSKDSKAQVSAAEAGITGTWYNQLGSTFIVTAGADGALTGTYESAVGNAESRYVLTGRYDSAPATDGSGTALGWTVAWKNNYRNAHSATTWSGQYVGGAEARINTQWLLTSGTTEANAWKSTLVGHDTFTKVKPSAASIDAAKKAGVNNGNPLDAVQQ
# [7] = small-molecule binders of probe aInhba, primary screen, biochemical, small-molecule microarray, 635/667 nm fluorescence (AID 1148); settings: higher = more signal;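 note: score merges 667nm spot fluorescence with signal-to-noise for antibody binding to printed compounds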
# [8] = biological target: Torsin-1A (Homo sapiens) (UniProt O14656); experiment: torsin A binders from cell lysate, primary screen, small-molecule microarray, wild-type, 635/667 nm (AID 1149); settings: COS7 hTOR1A-WT lysate, 635 nm fluorescence, higher = more signal
# Torsin-1A (Homo sapiens), sequence (O14656 whole entry, looked up): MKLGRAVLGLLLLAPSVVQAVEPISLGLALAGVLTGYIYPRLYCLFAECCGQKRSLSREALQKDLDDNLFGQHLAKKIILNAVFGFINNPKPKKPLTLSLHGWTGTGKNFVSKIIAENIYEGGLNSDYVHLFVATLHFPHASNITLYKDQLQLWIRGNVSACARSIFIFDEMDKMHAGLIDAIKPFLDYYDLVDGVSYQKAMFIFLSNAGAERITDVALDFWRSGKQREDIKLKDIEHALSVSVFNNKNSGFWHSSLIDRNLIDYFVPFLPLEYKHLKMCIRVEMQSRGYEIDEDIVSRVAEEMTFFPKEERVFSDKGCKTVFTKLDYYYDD
# [9] = biological target: Torsin-1A (Homo sapiens) (UniProt O14656); experiment: small-molecule binders of mutant TOR1A in lysate, primary screen, cell lysate, small-molecule microarray, COS7 lysate, 635/667 nm fluorescence (AID 1150); settings: COS7 hTOR1A mutant lysate, 635 nm fluorescence, higher = more signal;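 note: score pools 667 nm emission and signal to noise measuring lysate protein binding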
# [10] = system: Sonic hedgehog protein (Shh); experiment: small-molecule binders of Shh protein, primary screen, biochemical, small-molecule microarray, 635/667 nm fluorescence (AID 1151); settings: small-molecule microarray binding, 635 nm fluorescence; higher = more signal;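 note: Shh protein binding to compounds spotted on small-molecule microarray slides; score combines spot fluorescence intensity with signal-to-noise across triplicate slides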
# [11] = E. coli DRC41 culture turbidity changes, primary screen, E. coli filamentation inducer project, strain DRC41, OD650, 48 h (AID 1152);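 note: E. coli MC1000 strain DRC41 lacking acrAB efflux pump and sulA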; settings: E. coli DRC41 (acrAB sulA), higher = more signal, called active from +8 up or from −8 down
# [12] = small-molecule binders of probe aLefty1, primary screen, biochemical, small-molecule microarray, 635/667 nm fluorescence (AID 1153); settings: higher = more signal;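 note: score merges spot fluorescence with signal-to-noise ratio from the scanned slide images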
# [13] = PSAC antagonists in infected red cells, primary screen, cell-based, P. falciparum Indochina, OD700, 1 h (AID 1154); settings: P. falciparum Indochina infected RBC osmotic lysis, higher = more signal, called active from +8 up or from −8 down
# [14] = PSAC antagonists in infected red cells, primary screen, cell-based, P. falciparum Indochina, OD700, 2 h (AID 1155);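 note: lysis reports solute entry through the parasite surface anion channel PSAC; channel blockers reduce lysis of infected cells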; settings: P. falciparum Indochina infected erythrocytes, osmotic lysis OD700; higher = more signal, called active from +8 up or from −8 down
# [15] = osmotic lysis modulators in infected erythrocytes, primary screen, PSAC antagonist project, cell-based, P. falciparum Indochina, OD700, 3 h (AID 1156); settings: higher = more signal, called active from +8 up or from −8 down
# [16] = PSAC antagonists in infected red cells, primary screen, cell-based, P. falciparum Indochina, OD700, 18 h (AID 1157); settings: P. falciparum Indochina infected erythrocytes, osmotic lysis OD700, 18 h; higher = more signal, called active from +8 up or from −8 down
# [17] = modulators of S6 phosphorylation in cells, primary screen, cell-based, A549, cytoblot, luminescence, serum-stimulated (AID 1158); settings: A549 phospho-S6 cytoblot, 5 h, higher = more signal;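 note: serum-stimulated A549 lung adenocarcinoma cells; signal is phosphorylated S6 detected by cytoblot immunostaining with HRP secondary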
# [18] = biological target: NADPH oxidase 2 (Homo sapiens) (UniProt P04839); experiment: NOX2-dependent H2O2 signal modulators, primary screen, NOX inhibitor project, cell-based, HEK293-NOX2, PMA-stimulated, Amplex Red fluorescence (AID 1159); settings: 45 min, higher = more signal, called active from +8 up or from −8 down; note: test concentration not given here
# NADPH oxidase 2 (Homo sapiens), sequence (P04839 whole entry, looked up): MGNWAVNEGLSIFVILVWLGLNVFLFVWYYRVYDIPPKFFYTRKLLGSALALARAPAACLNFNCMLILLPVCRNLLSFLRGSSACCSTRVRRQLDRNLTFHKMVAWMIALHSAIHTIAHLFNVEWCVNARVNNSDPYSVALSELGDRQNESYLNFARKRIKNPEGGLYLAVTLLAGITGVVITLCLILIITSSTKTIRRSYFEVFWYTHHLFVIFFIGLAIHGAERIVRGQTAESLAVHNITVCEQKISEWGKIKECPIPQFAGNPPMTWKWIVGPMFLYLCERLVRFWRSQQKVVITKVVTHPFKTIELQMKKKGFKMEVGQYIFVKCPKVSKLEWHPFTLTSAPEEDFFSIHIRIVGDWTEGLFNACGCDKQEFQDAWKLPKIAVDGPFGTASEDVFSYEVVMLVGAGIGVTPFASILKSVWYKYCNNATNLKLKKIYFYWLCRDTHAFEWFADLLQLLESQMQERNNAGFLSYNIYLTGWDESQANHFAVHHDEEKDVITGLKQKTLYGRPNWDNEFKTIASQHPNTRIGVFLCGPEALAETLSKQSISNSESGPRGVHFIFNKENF
# [19] = biological target: NADPH oxidase 4 (Homo sapiens) (UniProt Q9NPH5); experiment: NOX4-dependent H2O2 signal modulators, primary screen, NOX inhibitor project, cell-based, HEK293-NOX4, tetracycline-induced, Amplex Red fluorescence (AID 1160); settings: 45 min, higher = more signal, called active from +8 up or from −8 down
# NADPH oxidase 4 (Homo sapiens), sequence (Q9NPH5 whole entry, looked up): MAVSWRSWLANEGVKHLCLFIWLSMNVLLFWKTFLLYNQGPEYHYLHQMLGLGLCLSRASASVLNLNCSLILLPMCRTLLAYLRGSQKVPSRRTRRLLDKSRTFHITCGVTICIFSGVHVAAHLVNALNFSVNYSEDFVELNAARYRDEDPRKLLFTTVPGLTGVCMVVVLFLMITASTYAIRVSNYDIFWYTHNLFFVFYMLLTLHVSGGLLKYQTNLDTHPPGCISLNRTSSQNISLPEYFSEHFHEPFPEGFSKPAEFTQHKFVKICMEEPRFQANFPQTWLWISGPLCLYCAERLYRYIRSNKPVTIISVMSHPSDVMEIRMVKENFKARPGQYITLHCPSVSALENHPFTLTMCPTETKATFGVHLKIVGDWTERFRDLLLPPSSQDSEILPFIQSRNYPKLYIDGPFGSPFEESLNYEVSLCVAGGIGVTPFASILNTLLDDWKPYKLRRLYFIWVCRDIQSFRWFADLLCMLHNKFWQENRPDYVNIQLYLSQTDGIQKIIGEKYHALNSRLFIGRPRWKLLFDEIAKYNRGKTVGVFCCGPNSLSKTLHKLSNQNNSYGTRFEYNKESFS
# [20] = biological target: NADPH oxidase 5 (Homo sapiens) (UniProt Q96PH1); experiment: NOX5-dependent H2O2 signal modulators, primary screen, NOX inhibitor project, cell-based, HEK293-NOX5, Amplex Red fluorescence (AID 1161); settings: HEK293-NOX5, ionomycin, 45 min, higher = more signal
# NADPH oxidase 5 (Homo sapiens), sequence (Q96PH1 whole entry, looked up): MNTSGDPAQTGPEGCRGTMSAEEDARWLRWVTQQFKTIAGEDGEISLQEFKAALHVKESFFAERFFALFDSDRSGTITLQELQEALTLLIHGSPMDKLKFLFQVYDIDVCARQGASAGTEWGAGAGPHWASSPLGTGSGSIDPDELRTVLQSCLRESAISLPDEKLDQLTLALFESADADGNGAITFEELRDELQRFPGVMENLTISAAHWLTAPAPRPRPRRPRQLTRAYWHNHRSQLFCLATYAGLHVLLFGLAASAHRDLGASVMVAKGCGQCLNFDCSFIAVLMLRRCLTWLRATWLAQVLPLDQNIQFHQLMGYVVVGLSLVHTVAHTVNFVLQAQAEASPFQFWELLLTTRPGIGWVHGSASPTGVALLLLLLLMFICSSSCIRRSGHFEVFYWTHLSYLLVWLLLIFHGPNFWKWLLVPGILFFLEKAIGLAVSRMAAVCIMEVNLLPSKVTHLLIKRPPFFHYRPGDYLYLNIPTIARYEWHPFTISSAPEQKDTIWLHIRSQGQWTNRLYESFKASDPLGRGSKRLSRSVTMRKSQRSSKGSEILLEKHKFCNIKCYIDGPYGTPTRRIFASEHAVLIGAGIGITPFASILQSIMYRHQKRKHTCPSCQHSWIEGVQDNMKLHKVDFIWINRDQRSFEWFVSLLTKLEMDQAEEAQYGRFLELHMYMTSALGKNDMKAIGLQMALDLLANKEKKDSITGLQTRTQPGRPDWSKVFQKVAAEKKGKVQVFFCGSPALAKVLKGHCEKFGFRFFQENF
Structure (SMILES),composite z-score [1],z-score [2],z-score [3],z-score [4],z-score [5],composite z-score [6],composite z-score [7],composite z-score [8],composite z-score [9],composite z-score [10],z-score [11],composite z-score [12],z-score [13],z-score [14],z-score [15],z-score [16],z-score [17],z-score [18],z-score [19],z-score [20]
C/C=C/[C@@H](CCn1cc([C@H](O)c2ccccc2)nn1)[Si](C)(C)c1ccc(OC)cc1,0.303,-3.67 (inactive),0.214 (inactive),3.3 (inactive),0.128 (inactive),-0.514,-0.253,0.154,-0.575,-0.0723,0.703 (inactive),0.121,5.3 (inactive),1.06 (inactive),2.04 (inactive),0.473 (inactive),0.201,0.257 (inactive),-0.182 (inactive),-2.21
C=C(/C(=C/C[C@@H](OC(=O)c1ccncc1)c1ccccc1OCCO)c1cnc2ccccc2c1)C(C)C,0.816,-8.34 (active),0.556 (inactive),15.6 (active),-0.0321 (inactive),1.67,0.421,0.799,-0.0593,2.22,-0.592 (inactive),0.454,10 (active),4.55 (inactive),-1.59 (inactive),1.44 (inactive),-0.174,-2.57 (inactive),-1.11 (inactive),-2.56
COC(=O)[C@]1(Cc2ccccc2CN=[N+]=[N-])N=C(c2ccc(OCCCO)cc2)O[C@@H]1c1ccccc1CN=[N+]=[N-],0.749,-4.12 (inactive),-0.247 (inactive),1.6 (inactive),-1.01 (inactive),-0.908,-0.0471,-0.355,-0.27,0.353,1.23 (inactive),0.0962,30.8 (active),24.1 (active),1.88 (inactive),5.85 (inactive),0.196,-2.35 (inactive),-0.0356 (inactive),-1.79
COC(=O)C(CC#Cc1ccc2c(c1)[C@]1(C(=O)N2)[C@H](C(=O)N2CCc3cc(OC)c(OC)cc3C2)[C@H]2C(=O)O[C@H](c3ccccc3)[C@H](c3ccccc3)N2[C@@H]1c1ccc(OCCO)cc1)C(=O)OC,0.5,-0.201 (inactive),-0.895 (inactive),0.865 (inactive),-0.474 (inactive),1.28,0.246,1.28,0.251,1.64,0.408 (inactive),0.546,6.17 (inactive),2.37 (inactive),1.15 (inactive),1.28 (inactive),0.237,1.26 (inactive),0.487 (inactive),1.32
COc1cc2c(cc1OC)CN(C(=O)[C@@H]1[C@H]3C(=O)O[C@H](c4ccccc4)[C@H](c4ccccc4)N3[C@H](c3ccc(OCCO)cc3)[C@@]13C(=O)Nc1ccc(C#CCCO)cc13)CC2,0.452,-4.91 (inactive),-1.07 (inactive),-0.465 (inactive),0.0283 (inactive),1.64,-0.0812,0.431,0.755,1.25,2.02 (inactive),0.273,2.85 (inactive),0.0851 (inactive),0.464 (inactive),-1.1 (inactive),1.71,-0.303 (inactive),-0.458 (inactive),-4.23
[N-]=[N+]=NCc1ccccc1C[C@]1(C(=O)NCCN2CCOCC2)COC(c2ccc(OCCCO)cc2)=N1,0.315,-2.41 (inactive),-0.0639 (inactive),2.64 (inactive),-0.664 (inactive),0.837,0.161,0.969,0.645,-0.204,0.581 (inactive),0.265,23.9 (active),10.2 (active),3.35 (inactive),2.09 (inactive),0.132,-0.379 (inactive),0.846 (inactive),0.109
CO[C@H]1O[C@H](CO)[C@@H](OC(=O)c2ccc(Br)cc2)[C@@H]2OC(=O)[C@H](Cc3cccc(Br)c3)C/C=C/C[C@@H](Cc3cccc(Br)c3)C(=O)O[C@@H]12,0.422,-1.62 (inactive),-0.0682 (inactive),0.212 (inactive),0.122 (inactive),0.578,-0.0695,-0.103,0.442,0.707,-0.681 (inactive),0.415,1.56 (inactive),0.624 (inactive),-0.778 (inactive),0.484 (inactive),-0.0043,-0.129 (inactive),0.211 (inactive),0.875
NC(=O)NCC#Cc1ccc2c(c1)[C@]1(C(=O)N2)[C@H](c2ccc(OCCO)cc2)N2[C@H](c3ccccc3)[C@H](c3ccccc3)OC(=O)[C@H]2[C@@H]1C(=O)N1CCN(c2ncccn2)CC1,0.132,0.342 (inactive),-0.724 (inactive),-0.491 (inactive),-0.301 (inactive),-0.373,0.15,0.539,0.673,1.5,0.811 (inactive),0.538,3.03 (inactive),1.1 (inactive),0.454 (inactive),0.516 (inactive),0.0981,1.75 (inactive),1.48 (inactive),0.41
